In all, about 39,000 compounds went through this assay and about 1,500 (3.8%) were called active. Many of the other results were omitted from the sample, so actives are more common in it than they were.
system: HSkMC (human skeletal muscle cells); test: cytotoxicity call (relative viability < 0.9); settings: 10 µM

SMILES	cytotoxicity call
C[C@H](CO)N1C[C@H](C)[C@H](CN(C)Cc2ccc(Cl)c(Cl)c2)Oc2ccc(NC(=O)Nc3ccccc3)cc2CC1=O	active
C[C@H]1CN([C@@H](C)CO)C(=O)c2cc(NC(=O)Nc3cccc4ccccc34)ccc2O[C@H]1CN(C)Cc1ccc(-c2ccccc2)cc1	inactive
C[C@H](CO)N1C[C@H](C)[C@@H](CN(C)S(=O)(=O)c2cn(C)cn2)Oc2cc(C3=CCCC3)ccc2S1(=O)=O	inactive
C[C@@H]1CCCCO[C@@H](CN(C)S(C)(=O)=O)[C@@H](C)CN([C@H](C)CO)C(=O)c2cc(NC(=O)CCCN(C)C)ccc2O1	inactive
C[C@H]1CN([C@@H](C)CO)C(=O)c2cccc(NC(=O)Nc3ccc(C(F)(F)F)cc3)c2O[C@H]1CN(C)C(=O)Nc1ccc(F)cc1	inactive
C[C@@H]1CN([C@@H](C)CO)C(=O)c2cc(NC(=O)CCN3CCOCC3)ccc2O[C@@H]1CN(C)CC1CC1	inactive
C[C@@H]1CCCCO[C@H](CN(C)C(=O)c2ccncc2)[C@@H](C)CN([C@@H](C)CO)C(=O)c2cc(NC(=O)NC3CCCCC3)ccc2O1	inactive
CC[C@@H](CO)NC(=O)c1ccc(N)cc1	inactive
COc1ccc(C(=O)C=Cc2ccccc2)cc1	inactive
COc1ccc(NC(=O)N(C)C[C@H]2Oc3ccc(NC(=O)C4CC4)cc3C(=O)N([C@H](C)CO)C[C@H]2C)cc1	inactive
C[C@@H]1CN([C@@H](C)CO)C(=O)c2cc(NC(=O)Nc3ccc(C(F)(F)F)cc3)ccc2O[C@@H]1CN(C)Cc1ccc2c(c1)OCO2	active
COc1ccc(S(=O)(=O)N(C)C[C@H]2OCCCC[C@@H](C)Oc3ccc(NC(=O)Nc4ccc(C(F)(F)F)cc4)cc3C(=O)N([C@@H](C)CO)C[C@@H]2C)cc1	active
O=C(C[C@H]1C=C[C@@H](NC(=O)c2ccncc2)[C@@H](CO)O1)NCc1ccncn1	inactive
C[C@H](CO)N1C[C@H](C)[C@@H](CN(C)Cc2ccc(Oc3ccccc3)cc2)Oc2ccc(NC(=O)Nc3ccc(F)cc3)cc2C1=O	inactive
COc1ccc(-c2cccc(-c3nc(C(=O)NCC(F)(F)F)cc4c3[C@H](CCO)N([S@@](=O)C(C)(C)C)C4)c2)cc1	inactive
COc1ccc2c3c([nH]c2c1)[C@H](CO)N(C[C@]13CCN(CC1)CC1CCCCC1)C(=O)Nc1c(noc1C)C	inactive
CCn1cc(-c2ccnc3[nH]c(-c4cccc(CN(C)C)c4)cc23)c(-c2ccc(NC(=O)N(C)C)cc2)n1	active
CO[C@@H]1CN(C)C(=O)c2cc(NC(=O)Nc3ccccc3F)ccc2OC[C@@H](C)N(Cc2ccccc2C(=O)O)C[C@@H]1C	inactive
C[C@@H]1CN([C@@H](C)CO)C(=O)c2cccc(NC(=O)Nc3cccc4ccccc34)c2O[C@H]1CN(C)S(=O)(=O)c1cccs1	inactive
CN(C)C(=O)c1cccc(-c2cccc(-c3nc(C(=O)NC4CCCCC4)cc4c3[C@H](CCO)N([S@@](=O)C(C)(C)C)C4)c2)c1	inactive
C[C@H](CO)N1C[C@H](C)[C@@H](CN(C)Cc2ccc(Cl)c(Cl)c2)Oc2ccc(NC(=O)Nc3ccc4c(c3)OCO4)cc2CC1=O	active
C[C@H]1CN([C@@H](C)CO)C(=O)c2cccc(NC(=O)Nc3ccc4c(c3)OCO4)c2O[C@H]1CN(C)S(C)(=O)=O	inactive

SMILES	cytotoxicity call
CO[C@@H]1CN(C)C(=O)c2ccc(NS(=O)(=O)c3cn(C)cn3)cc2OC[C@H](C)N(Cc2cccc(F)c2)C[C@@H]1C	inactive
COc1ccccc1C#Cc1ccc2c(c1)O[C@H](CN(C)Cc1cccnc1)[C@H](C)CN([C@H](C)CO)S2(=O)=O	inactive
COc1ccc(CN(C)C[C@H]2OCCCC[C@H](C)Oc3ccc(NC(=O)Nc4ccc(C(F)(F)F)cc4)cc3C(=O)N([C@@H](C)CO)C[C@@H]2C)cc1	active
C[C@@H]1CN([C@H](C)CO)C(=O)c2cc(NC(=O)Nc3ccc(F)cc3)ccc2O[C@H]1CN(C)Cc1ccc(C(F)(F)F)cc1	active
COc1ccc(NC(=O)N(C)C[C@@H]2Oc3c(NC(=O)Nc4cccc5ccccc45)cccc3C(=O)N([C@H](C)CO)C[C@@H]2C)cc1	inactive
COc1cc([C@@H]2c3cc4c(cc3[C@@H](O[C@@H]3O[C@@H]5CO[C@@H](C)O[C@H]5[C@H](O)[C@H]3O)[C@@H]3COC(=O)[C@@H]23)OCO4)cc(OC)c1O	inactive
Cn1cnc(CCNC(=O)C[C@H]2CC[C@H]3[C@@H](COC[C@H](O)CN3C(=O)Nc3ccc(C(F)(F)F)cc3)O2)c1	inactive
NC[C@H]1CC[C@H](C(=O)O)CC1	inactive
COC1C(C(=O)O)OC(C)C(O)C1O.COC1OC(C(=O)O)C(O)C(O)C1O (centres undefined) [ALGINIC ACID [Mol Wt ~200,000; monomers shown] ]	inactive
CCS(=O)(=O)N1CC[C@H]2[C@H](CC1)S(=O)(=O)CCN2C(=O)c1ccccc1	inactive
CC[C@@H](C)N1C(=O)CC[C@H]1C(=O)O	inactive
Cc1ccc(S(=O)(=O)Nc2ccc3c(c2)CC(=O)N([C@H](C)CO)C[C@@H](C)[C@@H](CN(C)S(=O)(=O)c2ccc(F)cc2)O3)cc1	inactive
C[C@@H]1CCCCO[C@H](CN(C)S(=O)(=O)c2cn(C)cn2)[C@@H](C)CN([C@H](C)CO)C(=O)c2cc(NS(=O)(=O)c3ccc(F)cc3)ccc2O1	inactive
C[C@@H]1CN([C@H](C)CO)C(=O)Cc2cc(NS(=O)(=O)c3cccs3)ccc2O[C@H]1CN(C)Cc1ccc(-c2ccccc2)cc1	inactive
C[C@@H]1CN([C@H](C)CO)C(=O)c2cccc(NS(=O)(=O)c3ccccc3)c2O[C@@H]1CN(C)Cc1ccc(Cl)c(Cl)c1	inactive
O=C(NC1(c2ccccc2)CC1)c1c(CN2CCC(N3CCCCC3)CC2)c(-c2cccc(C(F)(F)F)c2)nc2cc(Br)ccc12	active
CCCCCCO[C@H](C)c1c(c/2[nH]c1/C=C/1\N=C(/C=C/3\NC4=C(CC(=O)C4=C3C)C3=N/C(=C2)[C@@H](C)[C@@H]3CCC(=O)O)C(=C1C)CC)C	active
CCCCCCCCNC[C@@H](O)[C@H](O)[C@@H](O)[C@@H](O)CO	inactive
C[C@H]1CN([C@@H](C)CO)C(=O)c2cc(C#CC3(O)CCCC3)cnc2O[C@H]1CN(C)C(=O)C1CCCCC1	inactive
C[C@@H]1CN([C@H](C)CO)C(=O)c2cc(NC(=O)Nc3ccc(C(F)(F)F)cc3)ccc2O[C@@H](C)CCCCO[C@@H]1CN(C)C(=O)Cc1ccccc1	active
O=C(CN1CCOCC1)NCC[C@H]1CC[C@@H](NC(=O)Nc2ccccc2)[C@H](CO)O1	inactive
C[C@H](CO)N1C[C@H](C)[C@@H](CN(C)S(=O)(=O)c2ccccc2F)Oc2cc(-c3ccncc3)ccc2S1(=O)=O	inactive

SMILES	cytotoxicity call
C[C@@H]1CN([C@H](C)CO)S(=O)(=O)c2ccc(/C=C/c3ccccc3)cc2O[C@H]1CN(C)C(=O)Nc1cc(F)ccc1F	active
C[C@@H]1CN([C@H](C)CO)C(=O)c2cc(NC(=O)Cc3cn(C)c4ccccc34)ccc2O[C@H]1CN(C)Cc1ccc(-c2ccccc2)cc1	inactive
C[C@@H]1CN([C@H](C)CO)C(=O)c2cc(NC(=O)Nc3ccc(C(F)(F)F)cc3)ccc2O[C@@H]1CN(C)S(=O)(=O)c1ccc(Cl)cc1	active
COc1ccc(NC(=O)Nc2ccc3c(c2)CC(=O)N([C@H](C)CO)C[C@@H](C)[C@H](CN(C)C(=O)Nc2cccc4ccccc24)O3)cc1	inactive
C[C@@H]1CCCCO[C@H](CN(C)S(=O)(=O)c2cccs2)[C@H](C)CN([C@@H](C)CO)C(=O)c2cc(NC(=O)Cc3ccccc3)ccc2O1	inactive
C[C@H](CO)N1C[C@H](C)[C@H](CN(C)C(=O)Nc2ccc3c(c2)OCO3)Oc2c(NC(=O)C3CC3)cccc2C1=O	inactive
C[C@H](CO)N1C[C@H](C)[C@H](CN(C)S(=O)(=O)c2ccc(Cl)cc2)Oc2ccc(NC(=O)CCCN(C)C)cc2CC1=O	inactive
C[C@@H]1CN([C@H](C)CO)C(=O)c2cc(NC(=O)c3ccncc3)ccc2O[C@H]1CN(C)S(=O)(=O)c1ccc(F)cc1	inactive
C[C@H]1CN([C@@H](C)CO)C(=O)Cc2cc(NC(=O)Nc3ccccc3)ccc2O[C@H]1CN(C)Cc1ccc(-c2ccccc2)cc1	inactive
COc1ccc(S(=O)(=O)N(C)C[C@H]2Oc3ncc(-c4ccncc4)cc3C(=O)N([C@@H](C)CO)C[C@@H]2C)cc1	inactive
O=C(O)Cc1nnc(-c2ccncc2)[nH]1	inactive
COc1ccc(C2=NS(=O)(=O)N(C)C(C(=O)N3CCC(C(N)=O)CC3)=C2)cc1	inactive
C[C@H](CO)N1C[C@H](C)[C@@H](CN(C)Cc2ccc(Cl)c(Cl)c2)Oc2ccc(NC(=O)NC3CCCCC3)cc2C1=O	inactive
Cc1noc(C)c1NC(=O)N(C)C[C@H]1Oc2ncc(C#CCN(C)C)cc2C(=O)N([C@H](C)CO)C[C@H]1C	inactive
C[C@H]1CN([C@@H](C)CO)C(=O)c2cccc(NC(=O)Nc3ccc(C(F)(F)F)cc3)c2O[C@@H]1CN(C)Cc1ccc(Oc2ccccc2)cc1	inactive
C[C@@H]1CCCCO[C@H](CN(C)C(=O)NC2CCCCC2)[C@H](C)CN([C@H](C)CO)C(=O)c2cc(NC(=O)Nc3ccc(C(F)(F)F)cc3)ccc2O1	active
C[C@@H]1CN([C@@H](C)CO)C(=O)Cc2cc(NC(=O)Nc3ccc(F)cc3)ccc2O[C@H]1CN(C)Cc1ccc(-c2ccccc2)cc1	inactive
COc1ccc(NC(=O)Nc2ccc3c(c2)C(=O)N([C@H](C)CO)C[C@H](C)[C@H](CN(C)C(=O)Nc2ccc(C(F)(F)F)cc2)OCCCC[C@H](C)O3)cc1	inactive
C[C@@H]1CCCCO[C@@H](CN(C)C(=O)c2ccccc2)[C@@H](C)CN([C@H](C)CO)C(=O)c2cc(NC(=O)Nc3ccc(F)cc3)ccc2O1	inactive
c1ccc2c(c1)-c1ccc3ccc4cccc5cc-2c1c3c45	inactive

Reference: the antibiotic and cytotoxicity screens of Wong et al. (2023)
